# In PubChem BioAssay:
# A number with no mark means an inactive call. For some of these results: Entries with a potency or affinity are not part of this list. Active and inactive are the calls of the source. Unless noted, the rule behind the calls is not given here.
# Experiments:
# [1] = antimalarial activity against Dd2 strain (AID 2302;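 active = growth inhibition above 50% at the single 2 µM test dose, taken to imply half-maximal potency below 2 µM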;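 note: 0% = DMSO untreated growth and 100% = chloroquine plus artemisinin killed control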); details: P. falciparum Dd2 in RBCs, LDH growth readout, 72 h; at 2 µM; stronger effect = higher value
# [2] = HepG2 cytotoxicity, primary screen, cytotoxicity control for P. falciparum antimalarial project, cell-based, ATP luminescence (AID 2303;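 active = inhibition above 50%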;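 note: 0% = DMSO wells and 100% = digitonin-killed cells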); details: HepG2 viability, 24-48 h, at 10 µM, stronger effect = higher value
# [3] = target: L-lactate dehydrogenase (Plasmodium falciparum (isolate CDC / Honduras)) (UniProt Q27743); test: PfLDH activity inhibition – cell lysate, 3D7 strain, counter-screen for P. falciparum growth inhibition project (AID 2304);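 note: 0% = vehicle and 100% = reference inhibitor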; details: P. falciparum 3D7 crude extract, LDH APAD/NBT absorbance; at 2 µM; stronger effect = higher value
# [4] = inhibition of 3D7 malaria parasite growth – strain 3D7 (AID 2306);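 note: 0% = DMSO wells and 100% = chloroquine plus artemisinin control wells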; details: P. falciparum 3D7 erythrocytic growth, LDH absorbance, 72 h; at 2 µM; stronger effect = higher value
# [5] = target: Calcium-dependent protein kinase 1 (Plasmodium falciparum (isolate 3D7)) (UniProt P62344); test: PfCDPK1 kinase inhibitors, biochemical, TCAMS library (AID 1159585; cut-off not given, nearly all actives have IC50 up to about 0.98 µM;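 note: inhibitors leave more ATP so luminescence rises with inhibition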); details: recombinant PfCDPK1, Kinase-Glo ATP depletion luminescence
# [6] = target: Plasmodium falciparum protein kinase 6 (PK6, PF3D7_1337100) (UniProt Q8IDW1); test: PfPK6 kinase inhibitors, biochemical, TCAMS library (AID 1159586); details: recombinant PfPK6, Kinase-Glo ATP depletion luminescence
# [7] = target: Protein kinase 7 (PK7), Plasmodium falciparum 3D7 (PF3D7_0213400) (UniProt Q7YTF7); test: inhibition of Plasmodium PK7 catalytic activity – biochemical, TCAMS antimalarial set, Kinase-Glo luminescence (AID 1159587); details: recombinant PfPK7, Kinase-Glo ATP depletion luminescence
# [8] = target: Calcium-dependent protein kinase 4 (Plasmodium falciparum (isolate 3D7)) (UniProt Q8IBS5); test: PfCDPK4 kinase inhibitors, biochemical, TCAMS library (AID 1159588; cut-off not given, nearly all actives have IC50 up to about 0.91 µM); details: recombinant PfCDPK4, Kinase-Glo ATP depletion luminescence
# Calcium-dependent protein kinase 4 (Plasmodium falciparum (isolate 3D7)), sequence (Q8IBS5 whole entry, looked up): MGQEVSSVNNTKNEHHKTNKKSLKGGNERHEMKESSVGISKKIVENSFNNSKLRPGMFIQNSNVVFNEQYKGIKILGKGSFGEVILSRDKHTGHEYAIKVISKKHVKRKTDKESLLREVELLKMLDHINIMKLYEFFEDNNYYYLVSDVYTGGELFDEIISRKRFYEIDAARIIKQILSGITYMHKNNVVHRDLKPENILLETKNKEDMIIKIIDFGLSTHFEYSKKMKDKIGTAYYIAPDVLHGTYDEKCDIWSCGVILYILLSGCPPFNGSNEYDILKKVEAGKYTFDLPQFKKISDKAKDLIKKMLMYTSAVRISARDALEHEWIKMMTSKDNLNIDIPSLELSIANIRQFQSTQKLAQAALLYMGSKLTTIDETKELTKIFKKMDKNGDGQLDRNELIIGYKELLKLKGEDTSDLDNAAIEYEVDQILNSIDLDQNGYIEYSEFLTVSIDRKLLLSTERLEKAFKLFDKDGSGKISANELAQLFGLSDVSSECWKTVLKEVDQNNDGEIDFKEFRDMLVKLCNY
# L-lactate dehydrogenase (Plasmodium falciparum (isolate CDC / Honduras)), sequence (Q27743 whole entry, looked up): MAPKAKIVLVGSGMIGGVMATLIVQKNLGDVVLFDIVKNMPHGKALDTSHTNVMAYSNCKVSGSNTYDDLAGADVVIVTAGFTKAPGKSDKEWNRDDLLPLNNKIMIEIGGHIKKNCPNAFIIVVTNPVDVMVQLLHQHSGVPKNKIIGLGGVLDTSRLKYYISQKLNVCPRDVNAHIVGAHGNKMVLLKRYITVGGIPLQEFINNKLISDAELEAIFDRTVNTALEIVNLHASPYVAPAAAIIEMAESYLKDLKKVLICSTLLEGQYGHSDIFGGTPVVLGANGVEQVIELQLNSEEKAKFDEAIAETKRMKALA
# Plasmodium falciparum protein kinase 6 (PK6, PF3D7_1337100), sequence (Q8IDW1 1-305): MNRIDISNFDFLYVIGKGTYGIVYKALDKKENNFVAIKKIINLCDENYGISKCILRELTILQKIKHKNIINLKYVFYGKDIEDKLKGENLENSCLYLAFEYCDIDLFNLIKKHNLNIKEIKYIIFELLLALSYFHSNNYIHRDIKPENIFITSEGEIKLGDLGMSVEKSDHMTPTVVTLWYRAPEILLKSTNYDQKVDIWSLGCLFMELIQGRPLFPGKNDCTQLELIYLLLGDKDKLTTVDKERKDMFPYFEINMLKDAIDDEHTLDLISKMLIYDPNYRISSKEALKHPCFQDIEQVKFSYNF
# Protein kinase 7 (PK7), Plasmodium falciparum 3D7 (PF3D7_0213400), sequence (Q7YTF7 1-343): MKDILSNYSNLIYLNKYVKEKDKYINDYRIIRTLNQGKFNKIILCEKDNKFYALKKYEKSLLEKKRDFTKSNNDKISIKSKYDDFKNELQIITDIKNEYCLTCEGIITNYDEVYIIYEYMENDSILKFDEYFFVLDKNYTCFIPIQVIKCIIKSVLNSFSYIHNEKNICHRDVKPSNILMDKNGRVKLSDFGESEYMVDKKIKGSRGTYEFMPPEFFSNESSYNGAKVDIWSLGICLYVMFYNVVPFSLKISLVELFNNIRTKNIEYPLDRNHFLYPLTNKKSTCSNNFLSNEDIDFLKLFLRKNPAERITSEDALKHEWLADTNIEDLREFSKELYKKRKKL
# Calcium-dependent protein kinase 1 (Plasmodium falciparum (isolate 3D7)), sequence (P62344 whole entry, looked up): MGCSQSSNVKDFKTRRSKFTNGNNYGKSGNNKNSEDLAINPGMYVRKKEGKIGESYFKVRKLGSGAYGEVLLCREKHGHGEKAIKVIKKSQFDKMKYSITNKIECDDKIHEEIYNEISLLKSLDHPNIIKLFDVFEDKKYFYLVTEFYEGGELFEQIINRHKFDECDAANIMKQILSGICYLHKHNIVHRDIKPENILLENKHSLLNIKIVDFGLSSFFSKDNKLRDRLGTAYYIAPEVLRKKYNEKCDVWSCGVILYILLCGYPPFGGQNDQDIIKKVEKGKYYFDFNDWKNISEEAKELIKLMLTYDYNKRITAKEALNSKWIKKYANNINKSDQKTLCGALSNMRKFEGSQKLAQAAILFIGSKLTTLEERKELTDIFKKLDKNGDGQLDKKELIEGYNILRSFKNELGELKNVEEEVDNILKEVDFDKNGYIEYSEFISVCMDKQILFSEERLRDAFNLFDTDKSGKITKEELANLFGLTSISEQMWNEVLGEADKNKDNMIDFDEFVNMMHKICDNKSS
SMILES,growth inhibition [1],inhibition [2],inhibition [3],growth inhibition [4],outcome [5],outcome [6],outcome [7],outcome [8]
CC(C)c1sc(N2CCN(C)CC2)nc1C(=O)NCCc1cccc(Cl)c1,15%,9%,-1%,91% (active),inactive,inactive,inactive,inactive
O=C(/C=C/c1ccc(Cl)c(Cl)c1)N1CCC(C(O)CN2CCC(c3c[nH]c4ccccc34)CC2)CC1 (stereo unspecified),46%,14%,-4%,99% (active),inactive,inactive,inactive,inactive
COc1ccccc1C1CN(CCNC(=O)c2ncc(C)[nH]2)Cc2ccccc2O1 (stereo unspecified),86% (active),4%,0%,90% (active),inactive,inactive,inactive,inactive
Cc1cccc2[nH]c(-c3cccc(-c4ccc(NC(=O)c5cccnc5)cc4)c3)nc12,45%,64% (active),-1%,100% (active),inactive,inactive,inactive,inactive
CCCNCc1ccc(-c2ccc(CN(CCOC)C(=O)c3ccccc3)cc2)nc1,25%,16%,-7%,94% (active),inactive,inactive,inactive,inactive
CCC(C)NC(=O)Nc1ccc(-c2cccc(-c3nc4ccc(C(F)(F)F)cc4[nH]3)c2)cc1 (stereo unspecified),-1%,45%,0%,97% (active),inactive,inactive,inactive,inactive
CCc1ccc(C2CCN(CCCCNC(=O)c3ccc(NC(=O)c4ccc(Cl)cc4)cc3)CC2)c(OCCO)c1,100% (active),94% (active),-3%,98% (active),inactive,inactive,inactive,inactive
Nc1ncnc2cc(-c3cccc(S(N)(=O)=O)c3)sc12,99% (active),13%,2%,98% (active),inactive,inactive,inactive,inactive
O=C(Nc1cccc(C(F)(F)F)c1)c1ccc(S(=O)(=O)NCC2CCCN2CC2CCCCC2)cc1 (stereo unspecified),3%,14%,-5%,98% (active),inactive,inactive,inactive,inactive
COc1cc(Cc2cnc(N)nc2N)ccc1OCc1ccc(F)c(F)c1,31%,10%,3%,90% (active),inactive,inactive,inactive,inactive
CN1CCC(C(=O)N(Cc2ccc(-c3ccc(CNCCc4ccccc4)cn3)cc2)Cc2cccc(F)c2)CC1,80% (active),30%,-4%,90% (active),inactive,inactive,inactive,inactive
COc1ccccc1CNc1ccnc(N2CC(Oc3ccc(F)cc3)C2)n1,95% (active),2%,-4%,97% (active),inactive,inactive,inactive,inactive
CC(=O)Nc1ncc(C(=O)Nc2ccc(-c3cccc(-c4nc5ccc(F)cc5[nH]4)c3)cc2)s1,85% (active),47%,-3%,102% (active),inactive,inactive,inactive,inactive
CCCc1cc(OCCCOc2ccccc2)ccc1OCCCON1C(N)=NC(N)=NC1(C)C,96% (active),68% (active),6%,94% (active),inactive,inactive,inactive,inactive
Fc1cc(Cl)ccc1Nc1ccnc2cc(-c3ccc(CN4CCSCC4)o3)ccc12,99% (active),17%,0%,100% (active),inactive,inactive,inactive,inactive
COC(=O)c1cccc(CNCc2ccc(-c3ccc(-c4nc5ccc(F)cc5[nH]4)cc3)cc2)c1,95% (active),8%,2%,100% (active),inactive,inactive,inactive,inactive
COc1cccc(-c2ccc3c(-c4ccc(F)cc4)cnc(N)c3c2)c1,70% (active),27%,-2%,100% (active),inactive,inactive,inactive,inactive
O=C(Nc1cc(F)cc(F)c1)N[C@H]1CCN(CCCCCNC(=O)[C@@H]2C[C@H]2c2ccc(Cl)c(Cl)c2)C1,-4%,24%,-3%,88% (active),inactive,inactive,inactive,inactive
Cc1cc(-c2ccc3c(c2)CCN(CCC2CCC(NC(=O)/C=C/c4cccc(F)c4)CC2)CC3)on1 (stereo unspecified),19%,23%,-10%,95% (active),inactive,inactive,inactive,inactive
CCOC(=O)/C(=N\OC(C(=O)OC(C)(C)C)c1ccccc1)c1csc(NC(c2ccccc2)(c2ccccc2)c2ccccc2)n1 (stereo unspecified),68% (active),14%,5%,89% (active),inactive,inactive,inactive,inactive
COc1ccc(CCC(C)(C)NCC(O)c2cccc(C(F)(F)F)c2)cc1 (stereo unspecified),98% (active),26%,3%,99% (active),inactive,inactive,inactive,inactive
NC(=NCCc1ccc(Cl)cc1)c1ccc(Cl)c(Cl)c1,42%,43%,-1%,100% (active),inactive,inactive,inactive,inactive
CCC(CN1C(=O)C(c2ccccc2)(c2ccccc2)N=C1N)c1ccccc1 (stereo unspecified),98% (active),11%,-2%,98% (active),inactive,inactive,inactive,inactive
COc1c(OC)c(OC)c2ccccc2c1CCNCCCCNCCc1c(OC)c(OC)c(OC)c2ccccc12,72% (active),100% (active),-3%,99% (active),inactive,inactive,inactive,inactive

SMILES,growth inhibition [1],inhibition [2],inhibition [3],growth inhibition [4],outcome [5],outcome [6],outcome [7],outcome [8]
N#Cc1ccc(CNCCCCCCCNCc2ccc(-c3ccccc3)cc2)cc1,10%,19%,3%,87% (active),inactive,inactive,inactive,inactive
O=C(Nc1ccc2c(c1)CCNCC2)Nc1ccc2ccccc2c1,23%,-6%,-1%,84% (active),inactive,inactive,inactive,inactive
COc1ccc(CN(C)CCOc2ccc(NC(=O)c3cccc4c(=O)cc(-c5ccccc5)[nH]c34)cc2)cc1OC,44%,13%,-3%,98% (active),inactive,inactive,inactive,inactive
CCN(CC)c1ccc(C(c2ccc(N(CC)CC)cc2)c2cccc([N+](=O)[O-])c2)cc1,68% (active),39%,-1%,91% (active),inactive,inactive,inactive,inactive
OC1(c2ccccc2)CCN(Cc2cccc(-c3c[nH]c4nc(NC5CCCC5)ncc34)c2)C1 (stereo unspecified),31%,42%,-1%,92% (active),inactive,inactive,inactive,inactive
Cc1ccc(C(=O)Nc2ccc(F)cc2)cc1-c1nc(NC2CC(C)(C)NC(C)(C)C2)nc2c1ccc(=O)n2-c1c(F)cccc1F,96% (active),16%,-2%,89% (active),inactive,inactive,inactive,inactive
Cc1nc(Nc2ccc(F)cc2)nc(N2CCc3cc(O)ccc3C2C)c1C (stereo unspecified),97% (active),-5%,-6%,99% (active),inactive,inactive,inactive,inactive
CCCCCCc1cc(Oc2c(I)cc(C[C@H](N)C(=O)O)cc2I)ccc1O,-5%,-2%,-1%,97% (active),inactive,inactive,inactive,inactive
Cc1ccc(NC(=O)NC2CCN(c3ccnc4cc(Cl)ccc34)C2)cc1 (stereo unspecified),96% (active),19%,5%,101% (active),inactive,inactive,inactive,inactive
Cc1cc(OCCCN2CCC(NS(=O)(=O)c3ccc(Cl)c(Cl)c3)CC2)c2ccccc2n1,35%,11%,1%,96% (active),inactive,inactive,inactive,inactive
CC(=O)Nc1ccc(CN(Cc2cccc(OC(C)(C)C)c2)Cc2ccc3c(c2)OCCO3)cc1,96% (active),-10%,8%,95% (active),inactive,inactive,inactive,inactive
COc1ccc2[nH]cc(C3CCN(CCC4CCN(C(=O)/C=C/c5ccc(Cl)c(Cl)c5)CC4)CC3)c2c1,56% (active),52% (active),3%,101% (active),inactive,inactive,inactive,inactive
CNC(=O)COC(=O)c1c2c(nc3ccccc13)C(=Cc1ccc3c(c1)OCO3)CCC2,36%,7%,-2%,83% (active),inactive,inactive,inactive,inactive
COc1cccc(C(=O)Nc2ccc(-c3nc4ccccc4[nH]3)cc2)c1,19%,28%,-3%,95% (active),inactive,inactive,inactive,inactive
CCCN(Cc1nnc(-c2cccs2)o1)C(=O)CSc1nnnn1-c1cc(C)cc(C)c1,71% (active),2%,8%,92% (active),inactive,inactive,inactive,inactive
Cc1nc(N)nc(N)c1CCCOc1ccccc1Cl,5%,40%,-1%,98% (active),inactive,inactive,inactive,inactive
Nc1nc2c(cnn2CCCCCCCP(=O)(O)O)c(=O)[nH]1,91% (active),-3%,4%,94% (active),inactive,inactive,inactive,inactive
O=C(NC(Nc1ccc([N+](=O)[O-])cc1)C(Cl)(Cl)Cl)c1ccc(Cl)cc1 (stereo unspecified),94% (active),21%,4%,98% (active),inactive,inactive,inactive,inactive
O=S(=O)(Nc1cccc(CCN2CCC(N3CCCCC3)CC2)c1)c1ccccc1C(F)(F)F,32%,21%,1%,82% (active),inactive,inactive,inactive,inactive
CCN(CCN(C)C)Cc1ccc(-c2ccc(NS(=O)(=O)c3cccc(Cl)c3)cc2)cc1,40%,43%,4%,97% (active),inactive,inactive,inactive,inactive
COc1nc2c(CCN3CC[C@H](NCc4ccc5c(c4)NC(=O)CO5)[C@H](O)C3)c(Cl)cnc2cc1F,22%,21%,-3%,90% (active),inactive,inactive,inactive,inactive
COc1cc2c(cc1CCNCCCCNCCc1cc3c(cc1OC)CCCC3)CCCC2,36%,100% (active),0%,101% (active),inactive,inactive,inactive,inactive
COc1cc(C)nc2ccc(NC(=O)Nc3ccccc3[N+](=O)[O-])cc12,58% (active),6%,-1%,101% (active),inactive,inactive,inactive,inactive
